# In ChEMBL document CHEMBL1961873, “Compounds: GSK PKIS; Assays: Nanosyn kinase panel” (2012):
# Target: Casein kinase I isoform gamma-1 (Homo sapiens) (UniProt Q9HCP0)
# Conditions: at 0.1 µM
# 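Also: reported as mean inhibition, part of GSK PKIS.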
# Sequence of Casein kinase I isoform gamma-1 (Homo sapiens) (Q9HCP0 whole entry, looked up, canonical isoform): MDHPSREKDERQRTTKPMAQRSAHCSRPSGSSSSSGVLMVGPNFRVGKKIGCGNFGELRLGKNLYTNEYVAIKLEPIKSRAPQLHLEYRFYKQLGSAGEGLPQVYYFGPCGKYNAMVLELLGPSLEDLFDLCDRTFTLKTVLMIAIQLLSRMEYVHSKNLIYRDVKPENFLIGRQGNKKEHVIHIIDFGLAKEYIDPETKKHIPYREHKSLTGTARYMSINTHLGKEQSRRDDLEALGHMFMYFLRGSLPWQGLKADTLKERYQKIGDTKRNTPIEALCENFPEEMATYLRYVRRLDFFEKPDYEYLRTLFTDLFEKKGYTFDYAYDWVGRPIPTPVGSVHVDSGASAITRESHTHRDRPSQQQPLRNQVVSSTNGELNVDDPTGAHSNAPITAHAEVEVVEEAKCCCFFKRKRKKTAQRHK
row,SMILES,inhibition
1,Clc1ccc(CNc2nccc(-c3cnn4ncccc34)n2)cc1,0.12%
2,CN(c1ccc(NC(=O)Nc2c(Cl)cccc2Cl)cc1)c1ccnc(Nc2cccc(CS(C)(=O)=O)c2)n1,0.39%
3,Cc1ccc(NC(=O)c2ccoc2)cc1-c1ccc(C(=O)NCC2CC2)cc1,2.78%
4,FC(F)(F)c1cccc(Nc2nccc(-c3cnn4nc(-c5ccccc5)ccc34)n2)c1,2.48%
5,CN(C)c1ccc2c(c1)/C(=C/Nc1ccc(S(N)(=O)=O)cc1)C(=O)N2,1.12%
6,C/C(Nc1ccc(S(N)(=O)=O)cc1)=C1/C(=O)Nc2ccccc21,-0.74%
7,COc1cc(N2CCN(C(C)C)CC2)ccc1Nc1nc(Nc2ccc(F)cc2C(=O)NC[C@@H](O)CO)c2cc[nH]c2n1,2.26%
8,Nc1nccc(-c2c(-c3ccc(F)cc3)ncn2C2CCC(O)CC2)n1 (centres undefined),-1.19%
9,N#Cc1ccc(Oc2nccc(-c3c(-c4ccc(F)cc4)ncn3C3CCNCC3)n2)cc1,3.79%
10,C[C@@H](Oc1cc(-n2cnc3ccc(OCC4CCN(C)CC4)cc32)sc1C(N)=O)c1ccccc1Cl,5.29%
11,Fc1ccc(-c2c(-c3ccncc3)nc3n2CCS3)cc1,-1.2%
12,O=C(Nc1n[nH]c2cc(-c3cc(F)ccc3F)ccc12)C1CC1,3.28%
13,CCS(=O)(=O)c1ccc(OC)c(Nc2ncc(-c3ccccc3Cl)o2)c1,0.27%
14,O=C(Nc1n[nH]c2nc(-c3ccco3)ccc12)C1CC1,0.09%
15,NS(=O)(=O)c1ccc(Nc2cc(-c3ccc(O)c(F)c3)n[nH]2)cc1,-2%
16,O=C1Nc2ccccc2/C1=C/Nc1ccc(-n2cncn2)cc1,4.33%
17,Fc1ccc(-c2ncn(C3CCNCC3)c2-c2ccnc(Oc3ccc(F)c(F)c3)n2)cc1,0.31%

row,SMILES,inhibition
1,COc1cc(C)c(N(C)C(=O)CN(C)C)cc1Nc1nc(Nc2cccc(F)c2C(N)=O)c2cc[nH]c2n1,-0.75%
2,COc1ccc(-c2ccc3c(NC(=O)C4CC4)n[nH]c3n2)cc1,1.84%
3,COc1cc(Nc2ncc3c(C)nc(-c4cccc(Oc5ccccc5)c4)n3n2)cc(OC)c1OC,1.67%
4,COc1cc(Nc2ncc3c(C)nc(-c4cccc(C(F)(F)F)c4)n3n2)cc(OC)c1OC,2.94%
5,c1ccc(-c2n[nH]cc2-c2ccnc(-c3ccc(OCCN4CCOCC4)cc3)c2)nc1,-1.07%
6,CCc1cccc(CC)c1/C=C/c1cncc(C(=O)NC)c1,2.66%
7,NS(=O)(=O)c1ccc(N/N=C2\C(=O)Nc3ccc(-c4cnco4)cc32)cc1,-2.5%
8,COc1cc2ncn(-c3cc(OCc4ccccc4C(F)(F)F)c(C(C)=O)s3)c2cc1OC,2.77%
9,COc1cccc(-n2cnc3c(N/N=C/c4ccncc4)ncnc32)c1,-3.8%
10,NS(=O)(=O)c1ccc(N/N=C2\C(=O)Nc3ccc(C(=O)NCCCn4ccnc4)cc32)cc1,5.08%
11,Fc1ccc(-c2ncn(C3CCNCC3)c2-c2ccnc(Oc3ccc4c(c3)OCO4)n2)cc1,5.84%
12,COc1cc(Nc2ncc(-c3ccccc3)o2)cc(OC)c1OC,-1.4%
13,Fc1ccc(-c2ncn(C3CCNCC3)c2-c2ccnc(Oc3ccc(Oc4ccccc4)cc3)n2)cc1,6.35%
14,O=C(Nc1ccc(Oc2ccc3[nH]c(NC(=O)c4ccccc4)nc3c2)cc1)Nc1cc(C(F)(F)F)ccc1F,2.09%
15,Cc1ccc(C(=O)NC(C)C)cc1-c1ccc(C(=O)NCC2CC2)cc1,-2.95%
16,NC(=O)c1ccc(Oc2nccc(-c3c(-c4ccc(F)cc4)ncn3C3CCNCC3)n2)cc1,5.2%
17,NC(=O)Cc1ccccc1Oc1nccc(-c2c(-c3ccc(F)cc3)ncn2C2CCNCC2)n1,4.95%
